Hits are enriched below; roughly 0.45% of the tested compounds scored in any of these assays.
sEH act = activators of human soluble epoxide hydrolase; AID 717; activation, % at 2 µM; purified human sEH enzymatic activity, activator screen; 91,000 compounds, 0.04% hits; in the data active = activation above about 37%
sEH inh = inhibitors of human soluble epoxide hydrolase; P34913; recombinant human sEH enzymatic activity assay; inhibition, % at 2 µM; 91,000 compounds, 0.34% hits; AID 707; in the data active = inhibition above about 80%
Smad3 FoxH1 inh = Smad3 (human) transcription factor binding inhibition; P84022; TR-FRET Smad3/Dy647-FoxH1 peptide binding, europium anti-His; inhibition, % at 25 µM; 88,000 compounds, 0.29% hits; AID 630;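 active = compounds that reduce the energy-transfer binding signal between the protein and its labelled peptide by more than half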;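 also: 0% = Smad3 plus labelled peptide maximal FRET and 100% = peptide-only background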
Target sequence (P84022 whole entry, looked up): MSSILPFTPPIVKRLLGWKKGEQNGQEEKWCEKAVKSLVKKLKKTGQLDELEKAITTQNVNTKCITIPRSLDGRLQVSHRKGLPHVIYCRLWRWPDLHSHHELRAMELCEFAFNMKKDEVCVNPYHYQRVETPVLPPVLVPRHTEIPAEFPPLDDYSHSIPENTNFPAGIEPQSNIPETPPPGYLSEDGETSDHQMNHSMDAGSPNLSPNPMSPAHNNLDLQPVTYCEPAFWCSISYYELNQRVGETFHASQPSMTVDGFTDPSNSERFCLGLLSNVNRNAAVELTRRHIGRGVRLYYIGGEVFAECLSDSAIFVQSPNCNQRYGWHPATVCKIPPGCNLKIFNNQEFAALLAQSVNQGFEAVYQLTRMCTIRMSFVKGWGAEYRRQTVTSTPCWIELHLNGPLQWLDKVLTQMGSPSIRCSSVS
An asterisk follows results filed as active; / = no result given; [ ] = another dose, or the depositor's remark.

SMILES	sEH act	sEH inh	Smad3 FoxH1 inh
Nc1ccc(S(=O)(=O)c2ccc(NCN3C(=O)NC(=O)C(=O)C3=O)cc2)cc1	/	/	-6
CC(C)(C)c1cc(C#N)cc(Br)c1OP(=O)(Oc1c(Br)cc(C#N)cc1C(C)(C)C)c1ccccc1	/	/	-11
O=C(N1CCOCC1)C1(c2ccccc2)CCNCC1	/	/	7
C[C@]12CC[C@@H]3[C@H](CCC4=CC(=O)CC[C@]43C)[C@]1(O)CC[C@@]2(O)C(=O)CO	/	/	1
C[C@]12CC[C@H](O[C@@H]3O[C@H](CO)[C@@H](O)[C@H](O)[C@H]3O)C[C@@H]1CC[C@@H]1[C@@H]2CC[C@]2(C)[C@@H](C3=CCOC3=O)CC[C@@]12O	/	/	56*
C[C@@H]1CC[C@@H]2N(C1)C[C@@H]1[C@](O)([C@H](O)C[C@]3(O)[C@H]4CC[C@@H]5[C@]6(O)O[C@@]4(C[C@@]13O)[C@@]5(C)CC[C@H]6O)[C@@]2(C)O	/	/	1
O=C(NCP(=O)(O)O)c1cccnc1	/	/	-1
C[C@H]1CC[C@]2(NC1)O[C@H]1C[C@H]3[C@H]4CC=C5C[C@@H](O)CC[C@]5(C)[C@@H]4CC[C@]3(C)[C@H]1[C@@H]2C	/	/	11
O=C(O)c1cccc([As]=[As]c2cccc(C(=O)O)c2)c1 (stereo unspecified)	/	/	55*
N[C@H](Cc1ccc2oc3cc(=O)c4ccccc4c-3nc2c1)C(=O)O	/	/	13
COC(=O)[C@@H]1c2cc3c(c(O)c2[C@@H](O)C[C@]1(C)O)C(=O)c1c(O)cc2c(c1C3=O)O[C@H]1O[C@]2(C)[C@@H](O)[C@H](N(C)C)[C@H]1O	/	/	27
C[C@]12CCC(=O)C=C1C[C@H](O)[C@@H]1[C@@H]2CC[C@@]2(C)[C@H]1CC[C@]2(C)O	/	/	38
CO[C@@H]([CH2][Hg][n]1cnc2c1c(=O)n(C)c(=O)n2C)CN1C(=O)c2ccccc2S1(=O)=O	/	/	64*
COc1cc2cc(c1Cl)N(C)C(=O)C[C@H](OC(=O)C(C)C)[C@]1(C)O[C@H]1[C@@H](C)[C@H]1C[C@](O)(NC(=O)O1)[C@@H](OC)/C=C\C=C(\C)C2	/	/	4
O=C(C[C@H](c1ccccc1)c1c(O)c2ccccc2oc1=O)c1ccccc1	/	/	-16
O=[As](O)(O)c1ccc(NCc2ccccc2)cc1	/	/	10
CCOC(=O)C(O)(c1ccc(N(C)C(=O)COc2ccccc2)cc1)C(F)(F)F (stereo unspecified)	2	-4	/
O=C(O)C[C@@H]1OCC=C2CN3CC[C@]45c6ccccc6N[C@H]4[C@H]1[C@H]2C[C@H]35	/	/	-14
COC(=O)c1c(C)ccc2c(O)c3c(cc12)C(=O)c1c2c(cc(O)c1C3=O)[C@@]1(C)O[C@@](C)(O2)[C@@H](O)[C@H](N(C)C)[C@H]1O	/	/	94*
Cc1nc2c(=O)n(C)c(=O)nc-2n(C)n1	-29	32	80*
O=[As](O)(O)c1ccc(Cc2ccc([As](=O)(O)O)cc2)cc1	/	/	79*
O=C(O)[C@H]1[O][Sb][O][C@@H](C(=O)O)C1O (stereo partly specified)	/	/	20
Nc1nc2c(c(=S)[nH]1)[n]([Hg][c]1cc([N+](=O)[O-])ccc1O)c[n+]2[C@H]1O[C@H](CO)[C@@H](O)[C@@H]1O	/	/	46
Nc1c(C(=O)Nc2ccc([As](=O)(O)O)cc2)cnc2nnnn12	/	/	4
c1ccc2c(c1)Sc1ccccc1N2C[C@H]1CN2CCC1CC2	/	/	77*
SMILES	sEH act	sEH inh	Smad3 FoxH1 inh
CC(C)(O)/C=C/C(=O)[C@](C)(O)[C@H]1[C@H](O)C[C@@]2(C)[C@@H]3CC=C4[C@H](C=C(O)C(=O)C4(C)C)[C@@]3(C)C(=O)C[C@]12C	/	/	-5
COc1cc2c(cc1OC)[C@]13CCN4CC5=CCO[C@@H](CC(=O)O)[C@H]([C@H]5C[C@H]41)[C@@H]3N2	/	/	88*
NCCP(=O)(O)O	/	/	-3
O=C(O)/C=C/c1ccc[c]([Sb](=[O])([OH])[OH])c1	/	/	90*
O=c1[nH]cnc2[nH]cc(CN3CCCCC3)c12	/	/	78*
c1ccc(CCN2CCOCC2)nc1	/	/	8
CN1C[C@@H](C(=O)N[C@@]2(C)O[C@@]3(O)[C@H]4CCCN4C(=O)[C@@H](Cc4ccccc4)N3C2=O)C=C2c3cccc4[nH]cc(c34)C[C@@H]21	/	/	20
CCOC(=O)C(O)(c1ccc(NC(=O)NC2CCCCC2)cc1)C(F)(F)F (stereo unspecified)	-95	95*	3
N=C(N)n1cc(/C=N/N=C(N)N)cn1	/	/	-15
CC1(C)[C@@H]2CC[C@@]1(C)CN(CCC[N+](C)(C)C)C2	/	/	30
CC1(C)CC(=O)C(C2(O)C(=O)NC(=O)NC2=O)=C(O)C1	/	/	65*[fluorescence artefact?]
CC1(C)CC(=N[N-]C(N)=[SH+])CC(C)(C)N1.CC1(C)CC(=N[N-]C(N)=[SH+])CC(C)(C)N1.[Ni]	/	/	68*
O=C(O)C(Oc1nc(=S)[nH]c(=S)[nH]1)(c1ccc(Cl)cc1)c1ccc(Cl)cc1	/	/	47
COc1cccc2c1C(=O)c1c(O)c3c(c(O)c1C2=O)C[C@](O)(/C(C)=N/O)C[C@@H]3O[C@@H]1C[C@H](N)[C@@H](O)[C@H](C)O1	/	/	13
NNc1nncn1N	/	/	2
COc1cc2c(cc1OC)[C@]13CC[N@+]4(C)CC5=CCO[C@@H]6CC(=O)N2[C@@H]1[C@@H]6[C@@H]5C[C@]34O	/	/	93*
CCC1(CCSC(=N)N)C(=O)NC(=O)NC1=O	/	/	-1

Screens (PubChem BioAssay)
